Here are results for 39 molecules from PubChem BioAssay (EPA / NIEHS).

Inconclusive results are not listed. Activity calls are given as the source filed them. Rule for the calls: active = hit-call score of the fitted dose curve at least 0.9, where 1 is the maximum; inconclusive = response in the unintended direction; inactive = score below 0.9.

Test system in the first experiment: not listed separately
Description: TOX21_p53_BLA_p4_viability: Viability Assessment in the Tox21 HCT-116 p53 Agonism Beta-lactamase Assay, Phase 4 (AID 2283597).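 Note: hits lower the luminescence signal meaning cytotoxicity.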 The method, boiled down:
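Readout: ATP luminescence (CellTiter-Glo), measured 30 min after reagent addition at RT. The reagent followed a 2 h CCF4-AM incubation, and the cells had been exposed to compound for 16 h at 37C.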
The AC50 is the concentration giving half of the maximal activity seen. With `CCN(CC)c1ccc(C(=C2C=CC(=[N+](CC)CC)C=C2)c2ccccc2)cc1`, the AC50 was 1.94 µM (active).
Consider `CCN(CC)CCOc1ccc(C(O)(Cc2ccc(Cl)cc2)c2ccc(C)cc2)cc1` (stereo not drawn), for which the AC50 is 30.7 µM (active).
Turning to `O=S(=O)(O)c1ccc2c(N=Nc3ccc(S(=O)(=O)O)c4ccccc34)c(O)c(S(=O)(=O)O)cc2c1`, the outcome was inactive.
The same measure, in the same setting: for `CC(C)(C)CC(C)(C)c1cc(Cc2cc(C(C)(C)CC(C)(C)C)cc(-n3nc4ccccc4n3)c2O)c(O)c(-n2nc3ccccc3n2)c1` the value was “inactive”.

The target in a further experiment is Cellular tumor antigen p53 (Homo sapiens) (UniProt P04637). Description: TOX21_p53_BLA_p5_ratio: Tox21 HCT-116 p53 Agonism Beta-lactamase Assay, Ratio, Phase 5 (AID 2283599). The procedure, abridged: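 HCT-116 cells carrying a p53-inducible beta-lactamase reporter were seeded at 4000 cells/well and dosed after 5 h with compound in DMSO (217-fold dilution). After 16 h at 37C, CCF4-AM substrate was added for 2 h, and the 460/530 nm emission ratio was scored as gain-of-signal versus DMSO.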
Cellular tumor antigen p53 (Homo sapiens), sequence (P04637 whole entry, looked up): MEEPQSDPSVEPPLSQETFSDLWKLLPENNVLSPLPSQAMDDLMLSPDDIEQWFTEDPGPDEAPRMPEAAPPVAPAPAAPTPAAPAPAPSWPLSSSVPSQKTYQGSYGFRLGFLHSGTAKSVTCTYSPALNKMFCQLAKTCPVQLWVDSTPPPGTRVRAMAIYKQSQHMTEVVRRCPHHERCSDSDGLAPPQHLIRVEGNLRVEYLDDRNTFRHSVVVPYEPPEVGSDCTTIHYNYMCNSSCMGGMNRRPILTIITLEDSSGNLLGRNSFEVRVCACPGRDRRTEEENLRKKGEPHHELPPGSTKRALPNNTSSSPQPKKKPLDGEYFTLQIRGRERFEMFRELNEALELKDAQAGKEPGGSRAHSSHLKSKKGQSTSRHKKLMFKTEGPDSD
Regarding `CCCCCCCCCCCCC(=O)O`, the outcome was inactive.
Regarding `Cc1ccc(NC(=O)N(C)C)cc1NC(=O)N(C)C`, the result was inactive.
As to `OC[C@@H](O)[C@@H](O)CO`, the outcome was inactive.
Consider `NC(=O)CCCCC(N)=O`, for which the outcome was inactive.
Regarding `OCC(S)CS` (stereo not drawn), the result was inactive.
As to `CC1CCCO1` (stereo not drawn), the concentration at half-maximal activity (AC50) was 85.2 µM (active).
On to `C=CC1=C(C(=O)O)N2C(=O)[C@@H](NC(=O)/C(=N\O)c3csc(N)n3)[C@H]2SC1` (stereo in doubt), for which the result was inactive.
Consider `CC(=NO)C(C)=NO`, for which the result was inactive.
With `CN(C)CCCN1c2ccccc2Sc2ccc(C(F)(F)F)cc21`, the result was inactive.
Take `O=C(O)CONC(=O)c1ccccc1`: the result was inactive.
Take `C[C@H](CCC(=O)O)[C@H]1CC[C@H]2[C@@H]3[C@H](O)C[C@@H]4C[C@H](O)CC[C@]4(C)[C@H]3C[C@H](O)[C@]12C`: the result was inactive.
On the same count and under the same terms, to `CCc1ncnc2cc(OC)c(OC)cc12` belongs “inactive”.
In the case of `CC(C)n1nc(-c2cc3cc(O)ccc3[nH]2)c2c(N)ncnc21`, the concentration at half-maximal activity (AC50) is 34.6 µM (active).
For the molecule `CNCc1ccccc1`, the outcome was inactive.
For `CC(C)[N+](C)(C)CC(O)COc1cccc2ccccc12` (stereo not drawn), the outcome was inactive.
As for `CC(=O)N1C[C@H](O)C[C@H]1C(=O)O`, the outcome was inactive.
In the case of `NS(=O)(=O)c1cc(C2(O)NC(=O)c3ccccc32)ccc1Cl` (stereo not drawn), the outcome was inactive.
For the molecule `CC(C(=O)O)c1cccc(C(=O)c2ccccc2)c1` (stereo not drawn), the result was inactive.
On to `NCCOCCN`, for which the result was inactive.
With `C=C1CC2C3CCC4=CC(=O)C=C[C@]4(C)[C@@]3(F)[C@@H](O)C[C@]2(C)[C@@]1(O)C(=O)COC(C)=O` (stereo partly drawn), the result was inactive.
As for `CCOC(=O)[C@H](CCc1ccccc1)N[C@@H](C)C(=O)N1[C@H](C(=O)O)C[C@H]2CCCC[C@@H]21`, the outcome was inactive.
On to `CC1CCCNC1` (stereo not drawn), for which the result was inactive.
On the same count and under the same terms, for `O=C(O)c1c(Cl)c(Cl)c(Cl)c(Cl)c1-c1c2cc(I)c(=O)c(I)c-2oc2c(I)c(O)c(I)cc12` the value was “inactive”; for `CC(=O)C=Cc1ccco1`, “inactive”.
The same measure, in the same setting: for `O=C(/C=C/c1cccc(F)c1)NC1CC1` the value was “inactive”; for `CCOC(=O)[C@H](CCc1ccccc1)N[C@@H](C)C(=O)N1Cc2ccccc2C[C@H]1C(=O)O`, “inactive”; for `CC(=O)O[C@H]1C[C@@H]2CC[C@@H]3[C@H](CC[C@@]4(C)[C@H]3C[C@H]([N+]3(C)CCCCC3)[C@@H]4OC(C)=O)[C@@]2(C)C[C@@H]1[N+]1(C)CCCCC1`, “inactive”.
In the case of `Cc1c(C)c2c(c(C)c1OC(=O)CCC(=O)OCCO)CCC(C)(CCCC(C)CCCC(C)CCCC(C)C)O2` (stereo not drawn), the concentration at half-maximal activity (AC50) is 16.2 µM (active).
Turning to `COc1ccc(OC)c(NC(=O)CC(C)=O)c1`, the outcome was inactive.
Regarding `CC1=C(/C=C/C(C)=C/C=C/C(C)=C/C=C/C=C(C)/C=C/C=C(C)/C=C/C2=C(C)C[C@@H](O)CC2(C)C)C(C)(C)C[C@H](O)C1`, the concentration at half-maximal activity (AC50) was 38.8 µM (active).
For the molecule `CC(=O)c1ccc2c(c1)N(CCCN1CCC(CCO)CC1)c1ccccc1S2`, the result was inactive.
With `Brc1ccccc1-c1ccccc1`, the outcome was inactive.
The same measure, in the same setting: to `CNc1cc(OC)c(C(=O)N[C@H]2CCN(Cc3ccccc3)[C@H]2C)cc1Cl` belongs “inactive”.
For the molecule `O=C1c2c(O)ccc([N+](=O)[O-])c2C(=O)c2c([N+](=O)[O-])ccc(O)c21`, the half-maximal activity concentration (AC50) is 30.2 µM (active).
Take `Cc1cc(CC(C)CC(C)(C)C)n(O)c(=O)c1` (stereo not drawn) (tested in a mixture with another compound): the half-maximal activity concentration (AC50) was 36.1 µM (active).
Turning to `CCN(CC)c1ccc(C(=C2C=CC(=[N+](CC)CC)C=C2)c2ccccc2)cc1`, the AC50 is 9.22 µM (active).
With `CCN(CC)CCOc1ccc(C(O)(Cc2ccc(Cl)cc2)c2ccc(C)cc2)cc1` (stereo not drawn), the outcome was inactive.
With `O=S(=O)(O)c1ccc2c(N=Nc3ccc(S(=O)(=O)O)c4ccccc34)c(O)c(S(=O)(=O)O)cc2c1`, the outcome was inactive.
`CC(C)(C)CC(C)(C)c1cc(Cc2cc(C(C)(C)CC(C)(C)C)cc(-n3nc4ccccc4n3)c2O)c(O)c(-n2nc3ccccc3n2)c1`: the result was inactive.
